Rows were chosen to be rich in hits. Some 4.1% of all compounds tested hit in one or more screens of this group.
PRMT1 inh: inhibitors of human PRMT1; inhibition, % at 2.79 µM; recombinant PRMT1, activity-based probe fluorescence polarization; hit rate 1.3% among 370,000;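 active = inhibition above about 21% made by adding two undisclosed values, limit read from the data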
rCAG binder: molecules binding r(CAG) RNA repeats; inhibition, % at 3 µM; hit rate 1.3% among 370,000; r(CAG) RNA repeat, TO-PRO-1 dye displacement fluorescence;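 active = inhibition above the plate cutoff, the mean of all test compounds on that plate plus 3 SD, cut at about 35% in these data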;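 note: 0% = DMSO alone and 100% = 100 µM mitoxantrone as full dye displacement; higher means more dye released from RNA so lower well fluorescence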
UHRF1 binding: UHRF1 methyl-DNA binding inhibition | Q96T88 | UHRF1 binding to methylated oligo, TR-FRET | inhibition, % at 4.4 µM | hit rate 0.75% among 370,000; in the data active = inhibition above about 21%;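 note: UHRF1 SRA domain binding a hemimethylated CpG hairpin DNA probe; 0% = median of test compound wells and 100% = reference inhibitor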
MBD2 DNA inh: MBD2-methylated oligo binding inhibition. hit rate 0.31% among 370,000. TR-FRET, MBD2 binding to methylated oligonucleotide. Q9UBB5. AID 686964. inhibition, % at 4.4 µM; in the data active = inhibition above about 13%
LEDGF integ inh: blocks HIV-1 LEDGF/p75-dependent DNA integration; AID 743269; hit rate 0.64% among 370,000; inhibition, % at 3.7 µM; TR-FRET IN-LEDGF/p75 DNA integration, Eu/Cy5;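 active = inhibition above the screen-wide mean plus 3 SD, cut at about 13% in these data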;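 note: signal is the Cy5 over europium emission ratio at 671 and 618 nm; 0% = plate median of compound wells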
ABHD5-PLIN5 inh: blocks binding of human ABHD5 to perilipin-5; Split G. princeps luciferase complementation, luminescence, 4 h; inhibition, % at 4 µM; hit rate 0.78% among 360,000;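 active = inhibition above the mean inhibition across every tested compound plus 3 SD, cut at about 22% in these data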;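 note: 0% = DMSO only wells and the 100% control is not disclosed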
rCAG binder conf: r(CAG) RNA repeat binding, confirmation; hit rate 70% among 4,300; inhibition, % at 3 µM; shares compounds with rCAG binder; TO-PRO-1 dye displacement fluorescence;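 active = inhibition above a per-plate cutoff, the mean inhibition of sample wells plus 3 SD, cut at about 35% in these data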;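 note: loss of TO-PRO-1 fluorescence as compound displaces dye from 1x1 AA loop RNA; 0% = DMSO only wells and 100% = 100 µM mitoxantrone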
dCAG dye counter: disrupts DNA CAG TO-PRO-1 complex, flagging rCAG hits; d(CAG) DNA oligo TO-PRO-1 dye displacement, fluorescence; hit rate 94% among 4,300; shares compounds with rCAG binder; inhibition, % at 3 µM;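 active = inhibition above its plate's cutoff, the mean test-well inhibition plus 3 SD, cut at about 4.8% in these data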;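 note: 0% = DNA dye mix with DMSO and 100% = 100 µM mitoxantrone; hits displace the dye from DNA and so lower well fluorescence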
Active calls of the source: *; . = no result given.

SMILES	PRMT1 inh	rCAG binder	UHRF1 binding	MBD2 DNA inh	LEDGF integ inh	ABHD5-PLIN5 inh	rCAG binder conf	dCAG dye counter
CCOC(=O)N1CCN(C(=O)CNC(=O)c2nn(-c3ccc(OC)c(Cl)c3)c(=O)c3ccccc23)CC1	4	39*	-8	0	-1	2	4	4
NC(=O)N/N=C/c1coc2ccc3ccccc3c2c1=O	0	6	-5	-2	0	-3	.	.
Cc1ccc(C(=O)O)cc1NC(=S)NC(=O)c1ccc(-c2ccccc2)cc1	-1	55*	2	-4	0	-11	67*	20*
C#CCN1C(=O)S/C(=C\c2ccc(-c3ccc(C(=O)O)cc3C)o2)C1=O	11	48*	41*	12	9	-7	43*	16*
Cc1cccc(S(=O)(=O)Nc2nc3ccccc3nc2Nc2cccc(C(=O)O)c2)c1	2	53*	-1	0	0	-2	57*	20*
COc1cccc(CNC(=O)[C@H]2CCCN2C(=O)[C@H]2CCCN2C(=O)N2CCCCC2)c1	2	2	-1	-2	-2	.	.	.
O=C(O)CSCC(=O)N(Cc1ccccc1)c1nc(-c2ccccc2)c(-c2ccccc2)s1	-2	68*	1	-2	1	7	86*	54*
O=C(NCCc1ccccc1)OCc1cn(Cc2cccc(Cl)c2)nn1	-1	-2	1	-1	4	.	.	.
Cc1nn(-c2ccccc2)c(C)c1/C=N\N1CCN(Cc2ccccc2Cl)CC1	2	-1	-2	-5	2	.	.	.
COc1cc(/C=C(\C#N)c2nc3ccccc3[nH]2)ccc1OC(=O)c1ccco1	1	21	1	2	7	-1	.	.
CN1OC[C@@H]2CN(CC3CCCCC3)[C@H](c3ccc(-c4ccc(C#N)cc4)cc3)C[C@@H]21	-8	3	-1	1	4	.	.	.
CCCC(C(=O)Nc1ccc(S(=O)(=O)Nc2nccs2)cc1)c1ccccc1 (configuration not stated)	-2	49*	10	6	0	-9	36*	9.7*
COC(=O)Cc1nnn2c1[C@H](C)[C@@H](OC)c1ccc(C(F)(F)F)cc1-2	-2	-1	1	0	-3	.	.	.
O=C(O)c1cc(N/N=C/c2ccc(-c3ccccc3)cc2)ccc1Cl	2	63*	0	-2	0	-7	76*	40*
C[C@@H]1CCN(C2CC2)S(=O)(=O)c2c(cccc2N2CC[C@H](N(C)C)C2)O1	8	5	3	-2	0	.	.	.
CCC1OC2(C)OC(=N)C1(C#N)C(C#N)(C#N)C2c1ccccc1 (configuration not stated)	5	6	2	0	0	-4	.	.
Cc1sc(NC(=O)CCCC(=O)O)c(C(N)=O)c1-c1ccccc1	5	-1	1	0	5	-1	.	.
O=C(NCCN1CCN(Cc2ccccc2)CC1)C1c2ccccc2C(=O)N2CCc3ccccc3C12 (configuration not stated)	2	-7	2	0	3	2	.	.
O=C(NC1CCCC1)[C@@H]1CCCN1C(=O)[C@@H](NS(=O)(=O)c1ccc(F)cc1F)c1ccccc1	2	2	0	7	2	.	.	.
CCCC(=O)Nc1ccc(NC(=O)Cc2ccccc2)cn1	0	-5	-2	3	1	-2	.	.
Cc1cccc(S(=O)(=O)Nc2nc3ccccc3nc2NCc2ccco2)c1	1	44*	-1	-3	-2	1	32	7.3*
CCOC(=O)c1sc2nc3c(SCCC(=O)O)cc(C(=O)c4cc(OC)ccc4O)cn3c(=O)c2c1C	-2	35*	-4	-10	1	-1	68*	39*
O=C(COc1ccc(Cl)cc1)Nc1ncc([N+](=O)[O-])s1	-1	19	2	-3	5	0	.	.
CC(=O)C1=C(O)C2(C)c3c(O)c(C)c(O)c(C(C)=O)c3OC2CC1=O (configuration not stated)	11	76*	5	2	4	6	52*	18*
CCc1nnc(NS(=O)(=O)c2ccc(NC(=S)NC(=O)c3ccccc3)cc2)s1	-3	65*	16	4	-1	5	51*	18*
SMILES	PRMT1 inh	rCAG binder	UHRF1 binding	MBD2 DNA inh	LEDGF integ inh	ABHD5-PLIN5 inh	rCAG binder conf	dCAG dye counter
O=C(O)c1ccc(Cl)c(S(=O)(=O)N(Cc2ccccc2)c2ccc(F)cc2)c1	-2	54*	-2	-1	0	-7	48*	13*
O=C(O)c1cc(NC(=O)c2ccc([N+](=O)[O-])cc2)cc(NC(=O)c2ccc([N+](=O)[O-])cc2)c1	-3	50*	1	4	-3	2	34	7.2*
S=c1[nH]nc(-c2ccco2)n1-c1ccccc1Cl	0	0	-4	0	0	-5	.	.
O=S(=O)(N1CCCCC1)n1nnc2cc3ccccc3cc21	3	3	-2	-4	-7	.	.	.
CCOC(=O)C(=O)NCc1ccc(/C=C2/N=C(C)C(C(=O)OCC)=C2O)o1	18	8	-5	-3	9	3	.	.
COc1cccc(/C=C2\SC(=S)N(CCCC(=O)Nc3ccc(C(=O)O)cc3)C2=O)c1	0	69*	0	1	5	-3	61*	22*
Cc1ccc(/C=C2/SC(=S)N(c3ccc(S(=O)(=O)Nc4nccs4)cc3)C2=O)cc1	9	42*	5	5	1	11	82*	49*
O=C(O)C/C(=C\c1cccc(NC(=O)c2ccccc2Cl)c1)c1nc2ccccc2s1	4	54*	0	-2	-7	2	57*	24*
COc1ccc(Cl)cc1C(=O)NCCc1ccc(S(=O)(=O)NC(=O)NC2CCCCC2)cc1	-6	41*	-94	-10	4	-7	31	8.0*
Cc1ccc(S(=O)(=O)Nc2nc(C)c(C(=O)NN)s2)cc1	3	58*	2	5	-2	-2	11	3
Cc1cc(NS(=O)(=O)c2ccc(NC(=O)CSc3nnc(-c4ccc(Cl)cc4)n3Cc3ccco3)cc2)nc(C)n1	1	38*	-4	-8	5	.	41*	14*
O=C1NN(c2ccccc2)C(=O)/C1=C/c1ccc(Sc2cccc3ccccc23)o1	6	48*	7	0	9	-5	92*	68*
COC(=O)[C@]12C[C@H](CC(=O)NCc3cccs3)C(=O)N(Cc3ccc(Cl)cc3Cl)C1=C[C@H](C(C)C)O[C@@H]2C1CC1	-2	4	-1	-4	-2	.	.	.
O=C(O)C1=CC[C@@H](c2ccc(Cl)cc2)N(S(=O)(=O)c2ccc(Cl)cc2)[C@H]1c1ccccc1	1	65*	1	-3	-1	1	69*	30*
O=C(Nc1ccc(Cl)cc1)OCC12COCN1COC2	-3	1	0	0	-3	.	.	.

Assay outcomes as filed in PubChem BioAssay.
